Results from PubChem BioAssay (Tox21).
Inconclusive results are not listed. The source made the active and inactive calls. The call rests on the fitted dose curve; in most records, active means well fitted cell-killing curve with a large enough effect in the repeat runs; inconclusive means weak or mixed curves, or effect the other way; inactive means no such curve, though single readings can be large or run the other way.

Experiment: qHTS assay to identify small molecule agonists of the farnesoid-X-receptor (FXR) signaling pathway - cell viability counter screen (AID 743218); further: nearly all actives have a fitted effect of over 45% in size
Details: FXR-bla HEK293T viability, CellTiter-Glo luminescence, 16 h; series mostly up to 62.6 µM
Description: U.S. Tox21 Program National Center for Advancing Translational Sciences [NCATS] NIH Chemical Genomics Center [NCGC] U.S. Environmental Protection Agency [EPA] National Institutes of Environmental Health Sciences [NIEHS] National Toxicology Program [NTP] U.S. Food and Drug Administration [FDA] Tox21 Assay Overview: The farnesoid-X-receptor (FXR), a nuclear hormone receptor, is highly expressed in liver, intestine, kidney and adrenal cortex. Natural ligands of FXR are the bile acids (Cholic acid, Chenodeoxy cholic acid etc). FXR is an important regulator of diverse metabolic pathways, including the bile acid homeostasis, lipid and glucose metabolisms. FXR regulates the expression of target genes by binding either as a monomer or as a heterodimer with the retinoid X receptor (RXR). Numerous studies have reported that FXR exerts protective function during cholestasis, diabetes, liver regeneration, and cancer. To identify compounds that activate FXR signaling, GeneBLAzer FXR-UAS-bla HEK 293T cell line (Invitrogen, Carlsbad, CA) containing a beta-lactamase reporter gene under the control of a UAS response element was used to screen the Tox21 10K compound library. The cytotoxicity of the Tox21 compound library against the FXR-bla cell line was tested in parallel by measuring the cell viability using CellTiter-Glo assay in the same wells.
Tox21 Assay Protocol Summary: FXR-bla cells were dispensed at 5000 cells/5uL/well in 1536-well black wall/clear bottom plates using a Multidrop Combi (Thermo Fisher Scientific, Waltham, MA) dispenser. After the assay plates were incubated at 37 C and 5% CO2 for 5 h, 23 nL of compounds dissolved in DMSO, positive controls or DMSO only was transferred to the assay plate by a Pintool station (Kalypsys, San Diego, CA). The assay plates were incubated at 37C for 16 h. After 1 uL of LiveBLAzerTM B/G FRET substrate was added using a Bioraptr Flying Reagent Dispenser (FRD) workstation (Beckman Coulter, Indianapolis, IN), the plates were incubated at room temperature for 2 h, and fluorescence intensity was measured by an Envision plate reader (PerkinElmer, Shelton, CT). For cell viability readout that measures cytotoxicity, 4uL/well of CellTiter-Glo reagent was added into the assay plates using a Bioraptr FRD. After 30 min incubation at room temperature, the luminescence intensity in the plates was measured using a ViewLux plate reader (PerkinElmer).
For `CCOC(=O)CCC(=O)OCC`, the outcome was “inactive”. For `NC(=O)N[C@@H](CCC(=O)O)C(=O)O`, the outcome was “inactive”. In the case of `CCOC(=O)c1cnc2c(cnn2CC)c1NN=C(C)C`, the outcome is reported as “inactive”. In the case of `C=C[Si](OC(C)=O)(OC(C)=O)OC(C)=O`, the outcome is reported as “inactive”. In the case of `CCOc1c(N2CCOCC2)cnn(C)c1=O`, the outcome is reported as “inactive”. In the case of `CCCCS(=O)(=O)N[C@@H](Cc1ccc(OCCCCC2CCNCC2)cc1)C(=O)O`, the outcome is reported as “inactive”. With `CC(C)(CCC(=O)O)C(=O)O` the outcome was “inactive”. With `COc1ccccc1OCC1CNC(=O)O1` (stereo not given) the outcome was “inactive”. In the case of `C[C@@H]1CCC[C@H](C)N1`, the outcome is reported as “inactive”. With `O=C(O)c1cn(C2CC2)c2cc(N3CCNCC3)c(F)cc2c1=O` the outcome was “inactive”. In the case of `CCCCc1nc(Cl)c(CO)n1Cc1ccc(-c2ccccc2-c2nn[nH]n2)cc1`, the outcome is reported as “inactive”. For `CC12CCC(C(=O)C1=O)C2(C)C` (stereo not given), the outcome was “inactive”. For `O=C(CO)[C@@H](O)[C@H](O)[C@@H](O)CO`, the outcome was “inactive”. In the case of `Nc1ccn([C@@H]2O[C@H](CO)[C@@H](O)[C@@H]2O)c(=O)n1`, the outcome is reported as “inactive”. In the case of `CCOC(=O)c1ccccc1`, the outcome is reported as “inactive”. In the case of `CN1[C@@H]2CC[C@H]1CC(OC(=O)C(O)c1ccccc1)C2` (stereo not given in full), the outcome is reported as “inactive”. In the case of `CCCCN1C=CN(C)C1`, the outcome is reported as “inactive”. In the case of `C[N+]1(CC2COC(c3ccccc3)(c3ccccc3)O2)CCCCC1` (stereo not given), the outcome is reported as “inactive”. In the case of `CNC(=O)Nc1ccc(Cl)c(Cl)c1`, the outcome is reported as “inactive”. For `CC(C)(C#N)Nc1nc(Cl)nc(NC2CC2)n1`, the outcome was “inactive”. In the case of `CCO[Si](OCC)(OCC)c1ccccc1`, the outcome is reported as “inactive”. With `C[N+]12CCC(CC1)C(OC(=O)C(O)(c1ccccc1)c1ccccc1)C2` (stereo not given) the outcome was “inactive”. For `CC(C)c1ccc2ncccc2c1`, the outcome was “inactive”. For `C[N+](C)(CCOc1ccccc1)Cc1cccs1`, the outcome was “inactive”. In the case of `CNCC(O)c1ccc(O)c(O)c1` (stereo not given), the outcome is reported as “inactive”. With `C1CCC2(CCCCO2)OC1` the outcome was “inactive”. For `C=COC(=O)C(C)(CC)CCC(C)C` (stereo not given), the outcome was “inactive”. With `Cc1ncc([C@@H](CCCCCCc2ccc3c(n2)NCCC3)CC(=O)O)cn1` the outcome was “inactive”. In the case of `N[C@@H](CCC(=O)O)C(=O)O`, the outcome is reported as “inactive”. With `CC1(C)OC[C@@H](COC(=O)CCc2ccc(OC[C@@H](O)CNCCNC(=O)N3CCOCC3)cc2)O1` the outcome was “inactive”. With `NC(=O)N1c2ccccc2CC(=O)c2ccccc21` the outcome was “inactive”. In the case of `Cc1ccc(-c2ccccc2C#N)cc1`, the outcome is reported as “inactive”. In the case of `CN(C)CCN(C)CCN(C)C`, the outcome is reported as “inactive”. For `N[C@H](C(=O)O)[C@@H](O)c1ccc(O)c(O)c1`, the outcome was “inactive”. For `Clc1cc(Cl)c(Cl)nc1Cl`, the outcome was “inactive”. In the case of `CC(=O)N1C[C@H](O)C[C@H]1C(=O)O`, the outcome is reported as “inactive”. With `C=COCC1CCC(COC=C)CC1` (stereo not given) the outcome was “inactive”. With `CCOc1ccc2nc(S(N)(=O)=O)sc2c1` the outcome was “inactive”. In the case of `CCCCOCCOC(=O)COc1cc(Cl)c(Cl)cc1Cl`, the outcome is reported as “inactive”. For `CCCCCCCCCCCCSC`, the outcome was “inactive”.
